PubChem BioAssay (Tox21)
Records with an inconclusive call do not appear. Activity calls are given as the source filed them. Calls come from the whole dose curve; as a rule, active = well fitted curve in the direction sought with a large enough effect in the repeat runs; inconclusive = weak or mixed curves; inactive = no such curve, though single readings can be large; an effect the other way counts as inactive or inconclusive.

Tests used:
[1] = qHTS RealTime-Glo MT Cell Viability Assay in HEK293 cells - 16 hour (AID 1224872); note: nearly all actives have a fitted effect of over 50% in size; note: potency is the fitted concentration of half-maximal effect
How it was run: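 Nonlytic real-time viability readout: viable cells convert prosubstrate to NanoLuc substrate, giving luminescence proportional to live cell number. HEK293, 600 cells/well, compound added after 5 h, continuous culture at 37 C.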

[2] = qHTS RealTime-Glo MT Cell Viability Assay in HepG2 cells - 8 hour (AID 1224873); note: nearly all actives have a fitted effect of over 55% in size
How it was run: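 HepG2 cells mixed with RealTime-Glo MT reagents (NanoLuc plus cell-permeant prosubstrate) were seeded at 600 cells/well, incubated 5 h at 37 C/5% CO2, then pinned with compounds in DMSO; nonlytic luminescence tracked viability during 40 h treatment.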

[3] = qHTS RealTime-Glo MT Cell Viability Assay in HEK293 cells - 40 hour (AID 1224874); details: RealTime-Glo luminescence; max response: hits give low values; note: nearly all actives have a fitted effect of over 50% in size; note: potency is the fitted concentration of half-maximal effect
How it was run: (§1)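 HEK293 cells mixed with RealTime-Glo reagents (NanoLuc plus cell-permeant prosubstrate) at 600 cells/well, preincubated 5 h at 37 C/5% CO2, then given 23 nL compound in DMSO. Nonlytic luminescence from viable cells was read at 0, 8, 16, 24, 32 and 40 h.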

[4] = A CellTox Green Cytotoxicity Assay to monitor cytotoxicity in HEK293 cells - 24 hour (AID 1224875); note: series mostly up to about 77 µM; nearly all actives have a fitted effect of over 45% in size
How it was run: (§2)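 HEK293 cells premixed with CellTox Green dye were seeded at 600 cells/well and left 5 h at 37 C/5% CO2 before pin transfer of 23 nL compound in DMSO. Fluorescence from dye bound to dead-cell DNA was read during 40 h treatment.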

[5] = A CellTox Green Cytotoxicity Assay to monitor cytotoxicity in HepG2 cells - 16 hour (AID 1224876); note: nearly all actives have a fitted effect of over 45% in size
How it was run: (§3)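 HepG2 cells were seeded together with the CellTox Green dye at 600 cells/well, left 5 h at 37 C/5% CO2, then given compounds in DMSO. Fluorescence from dye bound to dead-cell DNA was read repeatedly over 40 h of treatment at 37 C.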

[6] = qHTS RealTime-Glo MT Cell Viability Assay in HepG2 cells - 32 hour (AID 1224877); note: nearly all actives have a fitted effect of over 55% in size
How it was run: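 Luminescence read-out: viable HepG2 cells reduce a prosubstrate to a NanoLuc substrate, giving a signal proportional to live cell number. Reads taken at 0, 8, 16, 24, 32 and 40 h of compound exposure at 37 C.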

[7] = A CellTox Green Cytotoxicity Assay to monitor cytotoxicity in HepG2 cells - 24 hour (AID 1224878); note: nearly all actives have a fitted effect of over 45% in size; note: potency is the fitted concentration of half-maximal effect
How it was run: as §3

[8] = A CellTox Green Cytotoxicity Assay to monitor cytotoxicity in HepG2 cells - 40 hour (AID 1224879); note: nearly all actives have a fitted effect of over 40% in size; note: potency is the fitted concentration of half-maximal effect
How it was run: as §3

[9] = A CellTox Green Cytotoxicity Assay to monitor cytotoxicity in HEK293 cells - 32 hour (AID 1224881); note: nearly all actives have a fitted effect of over 40% in size
How it was run: as §2

[10] = qHTS RealTime-Glo MT Cell Viability Assay in HEK293 cells - 0 hour (AID 1224880); note: top concentration of the series differs between compounds; nearly all actives have a fitted effect of over 45% in size
How it was run: as §1
% is set by controls: 0 for no effect and ±100 for the full control effect.

Cc1cc(C)n(CO)n1
inactive: Potency [1] | outcome [2] | max response [3] 1.2% | Potency [4] | Potency [5] | Potency [6] | Potency [7] | Potency [8] | Potency [9]

CCCC1CCCC(=O)O1 (configuration not stated)
inactive: Potency [1] | outcome [2] | max response [3] 0.877% | Potency [4] | Potency [5] | Potency [6] | Potency [7] | Potency [8] | Potency [9]

CC/C=C/CCO
inactive: Potency [1] | outcome [2] | max response [3] -11.5% | Potency [4] | Potency [5] | Potency [6] | Potency [7] | Potency [8] | Potency [9]

CC(=O)c1cccnc1
inactive: Potency [1] | outcome [2] | max response [3] -6.53% | Potency [4] | Potency [5] | Potency [6] | Potency [7] | Potency [8] | Potency [9]

Cc1c(-c2cccnc2)c2ccccc2n1CCCCC(=O)O
inactive: Potency [1] | outcome [2] | max response [3] 2.18% | Potency [4] | Potency [5] | Potency [6] | Potency [7] | Potency [8] | Potency [9]

[O-][n+]1ccc(Cl)cc1
inactive: Potency [1] | outcome [2] | max response [3] 17.4% | Potency [4] | Potency [5] | Potency [6] | Potency [7] | Potency [8] | Potency [10] | Potency [9]

CC(=O)Nc1ccccc1O
inactive: Potency [1] | outcome [2] | max response [3] 2.65% | Potency [4] | Potency [5] | Potency [6] | Potency [7] | Potency [8] | Potency [9]

O=C1c2ccccc2C(=O)C1c1ccc2cc(S(=O)(=O)O)cc(S(=O)(=O)O)c2n1
inactive: Potency [1] | outcome [2] | max response [3] -25.3% | Potency [4] | Potency [5] | Potency [6] | Potency [7] | Potency [8] | Potency [9]

CCc1c(C)[nH]c2c1C(=O)C(CN1CCOCC1)CC2 (configuration not stated)
inactive: Potency [1] | outcome [2] | max response [3] 2.91% | Potency [4] | Potency [5] | Potency [6] | Potency [7] | Potency [8] | Potency [9]

O=C(C1CCCCC1)N1CC(=O)N2CCCc3ccccc3C2C1 (configuration not stated)
inactive: Potency [1] | outcome [2] | max response [3] -23.1% | Potency [4] | Potency [5] | Potency [6] | Potency [7] | Potency [8] | Potency [9]

CC(CC(C#N)(c1ccccc1)C(C)C)N(C)C (configuration not stated)
inactive: Potency [1] | outcome [2] | max response [3] 6.67% | Potency [4] | Potency [5] | Potency [6] | Potency [8] | Potency [10] | Potency [9]

CC(CN=Cc1ccccc1O)N=Cc1ccccc1O (configuration not stated)
inactive: Potency [1] | outcome [2] | max response [3] 0.376% | Potency [4] | Potency [5] | Potency [6] | Potency [7] | Potency [8] | Potency [10] | Potency [9]

CC(=O)S[C@H](C(=O)N[C@H]1Cc2ccccc2[C@H]2CCC[C@@H](C(=O)O)N2C1=O)C(C)C
inactive: Potency [1] | outcome [2] | max response [3] 16.8% | Potency [4] | Potency [5] | Potency [6] | Potency [7] | Potency [8] | Potency [9]

CCCCCCCCOCCCN
inactive: Potency [1] | outcome [2] | max response [3] 2.92% | Potency [4] | Potency [5] | Potency [6] | Potency [7] | Potency [8] | Potency [9]

OCC(O)c1ccccc1 (configuration not stated)
inactive: Potency [1] | outcome [2] | max response [3] -20.6% | Potency [4] | Potency [5] | Potency [6] | Potency [7] | Potency [8] | Potency [9]

Cc1ccc2ccccc2c1[N+](=O)[O-]
inactive: Potency [1] | outcome [2] | max response [3] 5.94% | Potency [4] | Potency [5] | Potency [6] | Potency [7] | Potency [8] | Potency [9]

O=C(O)c1ccc(O)c(O)c1
inactive: Potency [1] | outcome [2] | max response [3] -5.14% | Potency [4] | Potency [5] | Potency [6] | Potency [8] | Potency [10] | Potency [9]

O=C(NC1CCN(CCc2c[nH]c3ccccc23)CC1)c1ccccc1
inactive: outcome [2] | Potency [4] | Potency [5] | Potency [6] | Potency [7] | Potency [8] | Potency [9]
active: Potency [1] 9.52 µM | Potency [3] 9.52 µM

CC(C(=O)O)c1ccc(/C=C2\CCCCC2=O)cc1 (configuration not stated)
inactive: Potency [1] | outcome [2] | max response [3] 21% | Potency [4] | Potency [5] | Potency [6] | Potency [7] | Potency [8] | Potency [9]

O=C(O)c1ccccc1-n1cc(C(=O)O)c(=O)c2cc(Nc3c(F)cc(F)cc3Cl)c(Cl)cc21
inactive: Potency [1] | outcome [2] | max response [3] 0.656% | Potency [4] | Potency [5] | Potency [6] | Potency [8] | Potency [10] | Potency [9]

CCc1cnc(C(=O)O)c(C(=O)O)c1
inactive: Potency [1] | outcome [2] | max response [3] 5.23% | Potency [4] | Potency [5] | Potency [6] | Potency [7] | Potency [8] | Potency [10] | Potency [9]

C=C[Si](OCC)(OCC)OCC
inactive: Potency [1] | outcome [2] | max response [3] 11.4% | Potency [4] | Potency [5] | Potency [6] | Potency [7] | Potency [8] | Potency [9]

CC(C)CCCCCCCOC(=O)c1ccc(C(=O)OCCCCCCCC(C)C)c(C(=O)OCCCCCCCC(C)C)c1
inactive: Potency [1] | outcome [2] | max response [3] 11.4% | Potency [4] | Potency [5] | Potency [6] | Potency [7] | Potency [8] | Potency [10] | Potency [9]

CCCCCCCCCCCC(=O)OCC
inactive: Potency [1] | outcome [2] | max response [3] 3.23% | Potency [4] | Potency [5] | Potency [6] | Potency [7] | Potency [8] | Potency [9]

CCCCCCC/C=C/C=O
inactive: Potency [1] | outcome [2] | max response [3] 6.61% | Potency [4] | Potency [5] | Potency [6] | Potency [7] | Potency [8] | Potency [9]

CCC(C(=O)O)c1ccc(N2Cc3ccccc3C2=O)cc1 (configuration not stated)
inactive: Potency [1] | outcome [2] | max response [3] -1.19% | Potency [4] | Potency [5] | Potency [6] | Potency [7] | Potency [8] | Potency [9]

CC(C)=CCC[C@H](C)CCO
inactive: Potency [1] | outcome [2] | max response [3] -1.49% | Potency [4] | Potency [5] | Potency [6] | Potency [7] | Potency [10] | Potency [9]

CCC(C)CCCC(C)(C)O (configuration not stated)
inactive: Potency [1] | outcome [2] | max response [3] 21.8% | Potency [4] | Potency [5] | Potency [6] | Potency [8] | Potency [10] | Potency [9]

CCOc1ccc2c(c1)C(C)CC(C)(C)N2 (configuration not stated)
inactive: Potency [1] | outcome [2] | max response [3] -1.9% | Potency [6] | Potency [10]
active: Potency [7] 49 µM | Potency [8] 43.6 µM

COC(=O)c1cc(Cl)ccc1[N+](=O)[O-]
inactive: Potency [1] | outcome [2] | max response [3] -14.8% | Potency [4] | Potency [5] | Potency [6] | Potency [8] | Potency [10] | Potency [9]
